From PubChem BioAssay
RGS4-Gao reg – modulates binding of RGS4 to human Galphao; binding response (% of control), % at 10 µM; AID 1415; P09471; 0.33% of 220,000 active; Multiplexed bead flow cytometry; actives lie on both sides; in the data active means binding response below about 49% or above about 150%; inactive means in between;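 further: fluorescent Galphao activated with aluminum fluoride binding bead-coupled RGS4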
Target sequence (P09471 whole entry, looked up): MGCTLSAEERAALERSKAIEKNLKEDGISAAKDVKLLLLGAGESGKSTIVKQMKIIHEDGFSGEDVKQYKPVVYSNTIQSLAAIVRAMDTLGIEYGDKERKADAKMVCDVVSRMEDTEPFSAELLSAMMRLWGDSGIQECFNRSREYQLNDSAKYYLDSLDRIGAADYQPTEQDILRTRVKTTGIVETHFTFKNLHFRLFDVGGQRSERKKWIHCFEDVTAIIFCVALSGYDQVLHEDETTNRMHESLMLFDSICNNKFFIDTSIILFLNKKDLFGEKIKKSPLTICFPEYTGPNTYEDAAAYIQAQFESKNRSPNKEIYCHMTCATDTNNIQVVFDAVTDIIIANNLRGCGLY
RGS8-Gao – modulates binding of RGS8 to human Galphao; P09471; multiplexed bead flow cytometry; actives lie on both sides; AID 1423; 0.34% of 220,000 active; response (percent of control binding), % at 10 µM; in the data active means response below about 60% or above about 140%; inactive means in between;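 further: Galphao activated as the GDP aluminium fluoride complex binding bead-coupled RGS8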
RGS7-Gao reg – regulators of human RGS7-Galphao interaction. P09471. Multiplexed bead flow cytometry, RGS7-Galphao binding; actives lie on both sides. binding response (% of control), % at 10 µM. 0.35% of 220,000 active; in the data active means binding response below about 49% or above about 150%; inconclusive means no clear call, values can overlap the other calls; inactive means in between;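 further: fluorescent Galphao held in activated GDP-AlF4 state binding bead-coupled RGS7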
GSH fluor – GSH bead compound fluorescence profile; GSH beads flow cytometry, compound fluorescence 488/530 nm; stronger effect = higher value; fluorescence (KMESF) at 10 µM; 0.25% of 190,000 active; AID 1776; in the data active means fluorescence above about 89;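 further: glutathione beads carrying GST-tagged Bcl family fusion proteins plus one bare bead set; values are compound well signal with DMSO vehicle wells as background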
RGS16-Gao – RGS16-Galphao interaction regulator (human). bead-based flow cytometry RGS16-Galphao binding, fluorescence; actives lie on both sides. binding response (% of control), % at 10 µM. 0.38% of 220,000 active. AID 1441;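 further: Galphao activated by GDP with aluminum fluoride before binding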
Avidin bead fluor – avidin bead compound fluorescence profile. Avidin beads, compound fluorescence 488/530 nm, flow cytometry; stronger effect = higher value. fluorescence (KMESF) at 10 µM. 0.38% of 220,000 active. AID 1775; in the data active means fluorescence above about 47
RGS-Gao – RGS4-Galphao interaction regulator (human). shares compounds with RGS16-Gao. multiplexed bead flow cytometry, RGS–Galpha-o binding. RGS4–Galpha-o binding response, % at 10 µM. 99% of 1,600 active;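 further: fluorescently labeled Galpha-o bound to GDP with aluminium fluoride binding biotinylated RGS beads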
Target sequence (P09471 whole entry, looked up): as above
Target sequence (P49798 whole entry, looked up): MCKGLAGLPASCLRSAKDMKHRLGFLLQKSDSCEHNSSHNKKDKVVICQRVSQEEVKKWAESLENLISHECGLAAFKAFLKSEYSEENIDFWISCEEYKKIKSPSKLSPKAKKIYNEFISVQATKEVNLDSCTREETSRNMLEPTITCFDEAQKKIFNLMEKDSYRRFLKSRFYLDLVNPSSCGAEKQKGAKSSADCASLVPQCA
Avidin counter – biotin-avidin bead binding disruption counter-screen; shares compounds with RGS16-Gao; streptavidin beads, fluorescein-biotin binding, flow cytometry; inhibition, % at 10 µM; 1,700 tested, under 10 active;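 active means inhibition above 50%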;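 further: median green fluorescence of gated singlet beads compared with DMSO control wells; 0% = DMSO wells and 100% = complete loss of bead fluorescence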
RGS8-Gao confirm – confirmation of regulators of human RGS8-Galphao interaction | shares compounds with RGS16-Gao | bead-based flow cytometry RGS8-Galphao binding, fluorescence; actives lie on both sides | binding response (% of control), % at 10 µM | 3% of 1,700 active; in the data active means binding response below about 72% or above about 130%; inactive means in between;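 further: Galphao activated as GDP AlF4 complex before binding bead RGS8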
RGS7-Gao confirm – confirmation of regulators of human RGS7-Galphao interaction; response (percent of control binding), % at 10 µM; bead-based flow cytometry RGS7-Galphao binding; actives lie on both sides; shares compounds with RGS16-Gao; 7.8% of 1,700 active; AID 1837; in the data active means response below about 75% or above about 130%; inactive means in between;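 further: fluorescent Galphao activated with GDP and aluminum fluoride binding bead-coupled RGS7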
RGS16-Gao conf – confirmation of regulators of human RGS16-Galphao interaction | shares compounds with RGS16-Gao | bead-based flow cytometry, RGS16-Galphao binding; actives lie on both sides | response (% of control binding), % at 10 µM | 4% of 1,700 active | AID 1838; in the data active means response below about 74% or above about 130%; inactive means in between;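 further: Galphao activated as the GDP aluminium fluoride complex binding bead-coupled RGS16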
RGS4-Gao confirm – confirmation of regulators of human RGS4-Galphao interaction | 4% of 1,700 active | shares compounds with RGS16-Gao | AID 1840 | binding response (% of control), % at 10 µM | RGS4-Galphao binding, multiplexed bead flow cytometry; actives lie on both sides; in the data active means binding response below about 74% or above about 130%; inactive means in between
RGS19-Gao single – RGS19-Galphao interaction regulation, single point confirmation; response (percent of control binding), % at 10 µM; bead-based flow cytometry RGS19-Galphao binding; actives lie on both sides; shares compounds with RGS16-Gao; 5% of 1,700 active; in the data active means response below about 50% or above about 160%; inactive means in between;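 further: 100% = no compound control and 0% = blank background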
The depositor's hits bear a star; i = inactive; ? = inconclusive; nt = not tested or not shown; + = active, no number; [ ] = dose if it differs, or a comment. The list is not random: actives were taken first. Their share in the collection is about 1.2%. Unless noted, how the calls were made is not given here.

SMILES | RGS4-Gao reg | RGS8-Gao | RGS7-Gao reg | GSH fluor | RGS16-Gao | Avidin bead fluor | RGS-Gao | Avidin counter | RGS8-Gao confirm | RGS7-Gao confirm | RGS16-Gao conf | RGS4-Gao confirm | RGS19-Gao single
CC(=O)c1ccc(NS(=O)(=O)c2c(C)cc(C)cc2C)cc1 | 95 | 104 | 93 | 14 | 116 | 11 | nt | nt | nt | nt | nt | nt | nt
CCN(CC(=O)Nc1ccc2c(c1)OCCO2)c1ccc(S(=O)(=O)N2CCOCC2)cn1 | 80 | 90 | 84 | 5 | -83* | 2 | 80* | 1 | 102 | 103 | 99 | 102 | 112
CCOc1ccc2sc(NS(=O)(=O)c3ccc(OC)c(OC)c3)nc2c1 | nt | nt | nt | 42 | nt | nt | nt | 0 | 101 | 102 | 99 | 99 | 107
O=C(NCc1ccc2c(c1)OCO2)NC12CC3CC(CC(C3)C1)C2 | 136 | 149*[activator] | 137 | 15 | 162 | 21 | 136* | 0 | 92 | 89 | 88 | 82 | 223*[activator]
CCOCC(=O)Nc1cccc(C(=O)OCC)c1 | 99 | 104 | 96 | 35 | 108 | 11 | nt | nt | nt | nt | nt | nt | nt
NC(=O)[C@H]1CC2(CC(c3cccc(NC(=O)[C@H]4CCC(=O)N4)c3)=NO2)CN1C(=O)c1cc([N+](=O)[O-])cc([N+](=O)[O-])c1 (stereo partly specified) | 97 | 102 | ? | nt | 100 | 12 | nt | nt | nt | nt | nt | nt | nt
O=C(NCc1cccnc1)c1ccccc1Br | 102 | 99 | 101 | 22 | 102 | 14 | nt | nt | nt | nt | nt | nt | nt
O/N=C/c1cccnc1Sc1ccccc1 | 152*[activator] | 162*[activator] | 157*[activator] | 11 | 180*[activator] | 24 | nt | 0 | 102 | 99 | 101 | 99 | 106
O=C1CC(/C=C/c2ccncc2)=Nc2ccccc2N1 | 117 | 96 | 162*[activator] | 24 | 96 | 99* | 117* | -2 | 102 | 100 | 103 | 102 | 89
CN(C(=S)Nc1ccc(Oc2ccccc2)cc1)C1CCCCC1 | 87 | 72 | 85 | 6 | 14* | 6 | 87* | 0 | 100 | 98 | 100 | 101 | 99
Cc1ccc(NC(=S)N(Cc2ccccc2)C(C)C)cc1 | 27* | 67 | ? | nt | 37 | 1 | nt | 0 | 104 | 106 | 105 | 106 | 109
Cc1ccc(S(=O)(=O)C(F)(F)F)cc1NC(=O)c1cccnc1 | 108 | 122 | 108 | 21 | 181*[activator] | 30 | 108* | -2 | 101 | 100 | 100 | 103 | 98
O=c1[nH]c(=O)n(Cc2ccco2)c2c1C(C(F)(F)F)(C(F)(F)F)N=C(c1ccc(F)cc1)N2 | 98 | 106 | 104 | 8 | 98 | 11 | nt | nt | nt | nt | nt | nt | nt
Cc1cccc(-n2c(SCC(=O)NCc3ccc4c(c3)OCO4)nc3ccccc3c2=O)c1 | 135 | 148*[activator] | 131 | 12 | 555 | 14 | 135* | -2 | 100 | 97 | 100 | 98 | 92
CCc1nnc(NC(=O)c2cc(S(=O)(=O)N3CCOCC3)ccc2N2CCCCC2)s1 | +[activator] | 393*[activator] | +[activator] | 73 | +[activator] | 897* | nt | 3 | 104 | 77 | 89 | 88 | 58
Cc1ccc(-n2ncc3c(=O)[nH]c(SCC(=O)N4CCC(C)CC4)nc32)cc1C | 112 | 123 | 114 | 19 | 185*[activator] | 7 | 112* | 3 | 97 | 99 | 100 | 99 | 98
Cc1ccc(SCc2nc3ncccn3c2Br)cc1 | nt | nt | nt | nt | nt | 75* | nt | 0 | 96 | 91 | 92 | 94 | 88
O=c1c2c3c(sc2nc(NCCOCCO)n1Cc1ccco1)CCCCC3 | 39* | 46* | ? | nt | 32 | 1 | nt | 2 | 103 | 106 | 105 | 106 | 121
O=c1c2ccccc2nnn1CSc1ccccc1 | 105 | 106 | 101 | 12 | 107 | 21 | nt | nt | nt | nt | nt | nt | nt
CC(=O)c1ccc(-n2c(SCC(=O)c3c[nH]c4ccccc34)nc3ccccc3c2=O)cc1 | 179*[activator] | 113 | 184*[activator] | 12 | 444 | 2389* | nt | 2 | 108 | 110 | 106 | 106 | 97
COc1ccc2oc3cc(C)[n+]([O-])c(-c4ccc(Cl)cc4)c3c2c1 | 41* | 78 | 52 | 11 | 90 | -1 | nt | i | 105 | 114 | 112 | 111 | 107
O=C(CN1CCN(c2ncccn2)CC1)N1CCCC1 | 103 | 104 | 101 | 14 | 107 | 12 | nt | nt | nt | nt | nt | nt | nt
Nc1ccc2oc(-c3ccccc3Cl)nc2c1 | 102 | 100 | 96 | 12 | 98 | 14 | nt | nt | nt | nt | nt | nt | nt
Cc1cc(NC(=O)c2ccco2)ccc1-n1cnnn1 | 101 | 96 | 105 | 11 | 104 | 13 | nt | nt | nt | nt | nt | nt | nt
CC1(C)CC(C2N3CC4(C)CN2CC(C)(C3)C4=O)CCO1 (stereo unspecified) | 115 | 147*[activator] | 119 | 22 | 278 | 12 | 115* | 0 | 101 | 103 | 104 | 103 | 94
SMILES | RGS4-Gao reg | RGS8-Gao | RGS7-Gao reg | GSH fluor | RGS16-Gao | Avidin bead fluor | RGS-Gao | Avidin counter | RGS8-Gao confirm | RGS7-Gao confirm | RGS16-Gao conf | RGS4-Gao confirm | RGS19-Gao single
COc1ccccc1-c1nnc2n1N=C(c1ccc(O)c(O)c1)CS2 | 56 | 59* | 47* | 9 | 22 | 4 | 56* | -2 | 91 | 83 | 87 | 91 | 89
O=C(CNC(=O)c1ccccc1)NCc1ccc(Cl)cc1 | 104 | 102 | 150*[activator] | 10 | 103 | 30 | 104* | 2 | 110 | 112 | 113 | 109 | 112
CN(/N=C/c1cc(Cl)cc(Cl)c1O)c1c(Cl)cccc1[N+](=O)[O-] | 95 | 101 | ? | nt | 97 | 5 | nt | nt | nt | nt | nt | nt | nt
CC(=O)Nc1ccc(Nc2ccc(N3C(=O)CCCC3=O)cc2[N+](=O)[O-])cc1 | 46* | 53* | 47* | 6 | 33 | 0 | nt | -3 | 105 | 103 | 107 | 103 | 94
CCc1nnc(NC(=O)c2ccncc2)s1 | 86 | 93 | 93 | 8 | 91 | 10 | nt | nt | nt | nt | nt | nt | nt
O=C(CN1CCN(c2ccccc2O)CC1)NC(c1ccccc1)c1ccccc1 | 114 | 137 | 114 | 16 | 244*[activator] | 5 | 114* | 2 | 105 | 105 | 101 | 104 | 92
